# From PubChem BioAssay AID1662 (Broad Institute, 2009)
# The campaign covered roughly 300,000 compounds. About 4,000 (1.3%) were called active.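 Rule for the calls: active = mean replicate score, as percent of positive control median, at least 50; inconclusive = mean below 50 but one replicate at or above 50; inactive = mean and every replicate below 50.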 What follows is part of a selection rich in actives, with near analogues and random picks from the rest.
# Assay: S. pyogenes SKKanGAS growth inhibitors in kanamycin, primary screen, streptokinase expression inhibitor project, SKKanGAS strain, BacTiter-Glo luminescence (AID 1662);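 note: strain carries kanamycin resistance gene driven by streptokinase promoter and grows in 40 µg/ml kanamycin; loss of luminescence reflects streptokinase promoter inhibition or plain growth inhibition; 0% = median of DMSO wells and 100% = positive control at its reference dose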
# Conditions: 6 h, at 7.5 µM, hits give high values
row,Compound,inhibition
1,CSc1ccc(S(=O)(=O)Nc2cccc(F)c2)cc1,7.04% (inactive)
2,O=C(c1ccc(Cl)cc1)c1cnc(Nc2ccccc2)s1,3.38% (inactive)
3,CCOc1ccccc1NC(=O)C12CC3CC(C1)CC(c1ccc(C)cc1)(C3)C2,20.1% (inactive)
4,Cc1cc(Cl)c2oc(C(=O)N3CCC(O)(c4ccccc4)CC3)c(C)c2c1,64.2% (active)
5,CC1=CC=CN2C1=NC(=O)CC2(C)C(=O)N(CC(=O)NC1CCCC1)c1ccccc1C (stereo unspecified),1.46% (inactive)
6,O=C(c1ccc(OC2CCN(C(=O)c3cccnc3)CC2)cc1)N1CCCCCC1,-5.73% (inactive)
7,CCCOc1ccc(C2NC(=O)NC(c3ccccc3)=C2C(C)=O)cc1OCC (stereo unspecified),-8.73% (inactive)
8,C/C(=N\NC(=S)NC(C)C)c1ccc(C(C)(C)C)cc1,15.9% (inactive)
9,CO/N=C/CC(=O)c1ccc(OC)cc1,-3.09% (inactive)
10,COc1ccc(NC(=O)CN2C(=O)CSc3ccc(S(=O)(=O)N4CCC(C)CC4)cc32)cc1,10.8% (inactive)
11,FC(F)(F)c1cc(-c2cccs2)nc(NCc2ccco2)n1,-2.9% (inactive)
12,NNc1nc2c(Cl)cccc2s1,-7.59% (inactive)
13,Cc1ccc(C)c(NC(=S)NNC(=O)c2csc(C)c2)c1,-5.04% (inactive)
14,CC(C)CCNC(=O)CCNS(=O)(=O)c1ccc(Cl)cc1,-4.22% (inactive)
15,CCOc1ccc2nc(Nc3nc4ccc(NC(C)=O)cc4s3)sc2c1,62.6% (active)
16,Cc1ccccc1NC(=S)NNC(=O)c1cccc(Br)c1,-4.92% (inactive)
17,COc1ccc(-c2oc3ncnc(NCCCO)c3c2-c2ccc(OC)cc2)cc1,33.4% (inactive)
18,CC(C)C(=O)Nc1cccc(NC(=S)NC(=O)C(c2ccccc2)c2ccccc2)c1,22.1% (inactive)
19,CN(C)CCn1c2c(c(SCC(=O)Nc3ccccc3C(F)(F)F)nc1=O)CCCC2,-16.8% (inactive)
20,COc1ccc(C(=O)NNC(=S)NC(=O)c2ccccc2)cc1,91.7% (active)
21,Oc1ccc(/C=N/N(Cc2ccccc2)c2ccccc2)cc1,77.6% (active)
22,FC(F)(F)c1cc(-c2ccco2)nc(NCc2ccc(Cl)cc2)n1,65.4% (active)
23,COCCNC(=S)N(CCc1c(C)[nH]c2ccc(C)cc12)Cc1cccnc1,8.58% (inactive)

row,Compound,inhibition
1,O=C(NNC1=C(C(=O)C(F)(F)F)CCC1)c1ccncc1,18.5% (inactive)
2,Cc1cccc(NC(=S)Nc2ccc(Cl)c(Cl)c2)c1,82% (active)
3,CN(C)Cc1ccc(F)cc1Sc1cc(Cl)ccc1Cl,-3.54% (inactive)
4,CC1(C)S[C@@H]2[C@H](NC(=O)COc3ccccc3)C(=O)N2C1C(=O)OCc1ccccc1 (stereo partly specified),97% (active)
5,CC1(c2ccccc2)NC(=O)N(CC(=O)Nc2cc(Cl)ccc2N2CCOCC2)C1=O (stereo unspecified),-3.7% (inactive)
6,COCc1cc(=O)n2[nH]c(C)c(-c3ccccc3)c2n1,-14.5% (inactive)
7,COc1ccc(-n2cnnc2SCC(=O)Nc2cccc([N+](=O)[O-])c2)cc1,-8.4% (inactive)
8,COc1ccccc1OCCNc1cc(N2CCOCC2)ccc1[N+](=O)[O-],-5.71% (inactive)
9,CCCCC(NS(=O)(=O)c1ccc(C)cc1)C(=O)Oc1ccc2c3c(c(=O)oc2c1)CCC3 (stereo unspecified),8.5% (inactive)
10,Cc1cc(NC(=O)CSc2nc3cc(Cl)ccc3c(=O)n2Cc2ccco2)no1,1.74% (inactive)
11,CC1(C)CC2CC(C)(CN2c2ncnc3ccc(Br)cc23)C1 (stereo unspecified),18.3% (inactive)
12,COc1ccccc1/C=N\Nc1cc(C)nc(-n2nc(C)cc2C)n1,101% (active)
13,Cc1cccc(C(=O)NCCCN(C)CCCNC(=O)c2cccc(C)c2)c1,-2.44% (inactive)
14,Cc1ccc(NC(=S)NC(=O)c2ccc(-c3ccccc3)cc2)cc1,9.46% (inactive)
15,c1ccc2sc(NN=C3CCCC3)nc2c1,18.5% (inactive)
16,O=c1[nH]cnc2c1c(-c1ccccc1)cn2-c1ccc(F)cc1,-1.74% (inactive)
17,O=C(O)c1ccc(NS(=O)(=O)c2ccc3c(c2)C(=O)c2cc(S(=O)(=O)Nc4ccc(C(=O)O)cc4)ccc2-3)cc1,7.11% (inactive)
18,COc1ccc(-c2cc(=O)oc3cc(OC(C)C(=O)Nc4ccc(CN5CCOCC5)cc4)ccc23)cc1 (stereo unspecified),15.3% (inactive)
19,Cc1nc(NC(=O)c2cccc(Cl)c2)sc1-c1csc(Nc2cccc(Cl)c2)n1,25.6% (inactive)
20,N#CCSc1nc2ccc(N3CCOCC3)cc2c(=O)n1CCc1ccccc1,71.7% (active)
21,COc1ccc(Oc2cn[nH]c2-c2ccc(OC)cc2O)cc1,13.6% (inactive)
22,CC(C)Oc1ccc(/C=N/NC(=O)c2nnn(-c3nonc3N)c2CN(C)C2CCCCC2)cc1,18.9% (inactive)
23,Cc1ccc(N=C2SCCCN2C(=O)c2cccc(N3C(=O)CCC3=O)c2)cc1Cl,1.34% (inactive)
